Bioassay records as filed in PubChem BioAssay.
A selection: hits, their analogues and other compounds. The true share with any hit is near 3.1%.
ATG4B inhibitor – ATG4B protease inhibitors, primary screen, biochemical, fluorescence, uHTS; ATG4B cleavage of LC3-PLA2, NBD-HPC fluorescence, 1 h; actives 0.51% (n = 340,000); Cysteine protease ATG4B (Homo sapiens), Q9Y4P1; inhibition, % at 8.33 µM; in the data active = inhibition above about 40%
MEKK3 PB1 HTS – modulators of MEKK3-MEK5 PB1 binding, primary screen, biochemical, wildtype MEKK3, multiplex bead flow cytometry, Alexa488-MEK5. Mitogen-activated protein kinase kinase kinase 3 (Homo sapiens), Q99759. actives 1.4% (n = 290,000). binding response (% of control), % at 10 µM. bead-based flow cytometry, Alexa488-MEK5 binding to MEKK3; actives lie on both sides; 0 = blocked by unlabeled MEK5, 100 = vehicle;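 active = binding response more than 3 SD above or below the average of its plate-row segment, actives on both sides; inconclusive = wells at one plate position flagged as instrument error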;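 also: Alexa488 bead fluorescence after subtracting the streptavidin-only scavenger bead signal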
MEKK2wt PB1 HTS – modulators of MEK5 binding to wildtype MEKK2, primary screen, biochemical, multiplex bead flow cytometry, Alexa488-MEK5; Mitogen-activated protein kinase kinase kinase 2 (Homo sapiens), Q9Y2U5; Alexa488-MEK5 binding to MEKK2 WT; actives lie on both sides; binding response (% of control), % at 10 µM; actives 1.1% (n = 290,000); AID 1531, 2009; in the data active = binding response below about 67% or above about 130%; inconclusive = no clear call, values can overlap the other calls; inactive = in between
UBC13 polyUb – UBC13 polyubiquitin chain formation inhibitors, primary screen, biochemical, TR-FRET, uHTS. Ubiquitin-conjugating enzyme E2 N (Homo sapiens), P61088. inhibition, % at 20 µM. actives 0.47% (n = 330,000). AID 485273, 2010; in the data active = inhibition above about 45%, passing the limit was not always enough; inconclusive = no clear call, values can overlap the other calls
PREPL inh – PREPL enzyme inhibitors, primary screen, biochemical, fluorescence polarization; Prolyl endopeptidase-like (Homo sapiens), Q4J6C6; recombinant PREPL, fluorescence polarization activity-based probe; inhibition, % at 5.96 µM; actives 0.68% (n = 320,000); AID 2751, 2010; in the data active = inhibition above about 43%;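 also: 0% = enzyme with DMSO and 100% = wells lacking enzyme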
Target sequence (Q4J6C6 whole entry, looked up): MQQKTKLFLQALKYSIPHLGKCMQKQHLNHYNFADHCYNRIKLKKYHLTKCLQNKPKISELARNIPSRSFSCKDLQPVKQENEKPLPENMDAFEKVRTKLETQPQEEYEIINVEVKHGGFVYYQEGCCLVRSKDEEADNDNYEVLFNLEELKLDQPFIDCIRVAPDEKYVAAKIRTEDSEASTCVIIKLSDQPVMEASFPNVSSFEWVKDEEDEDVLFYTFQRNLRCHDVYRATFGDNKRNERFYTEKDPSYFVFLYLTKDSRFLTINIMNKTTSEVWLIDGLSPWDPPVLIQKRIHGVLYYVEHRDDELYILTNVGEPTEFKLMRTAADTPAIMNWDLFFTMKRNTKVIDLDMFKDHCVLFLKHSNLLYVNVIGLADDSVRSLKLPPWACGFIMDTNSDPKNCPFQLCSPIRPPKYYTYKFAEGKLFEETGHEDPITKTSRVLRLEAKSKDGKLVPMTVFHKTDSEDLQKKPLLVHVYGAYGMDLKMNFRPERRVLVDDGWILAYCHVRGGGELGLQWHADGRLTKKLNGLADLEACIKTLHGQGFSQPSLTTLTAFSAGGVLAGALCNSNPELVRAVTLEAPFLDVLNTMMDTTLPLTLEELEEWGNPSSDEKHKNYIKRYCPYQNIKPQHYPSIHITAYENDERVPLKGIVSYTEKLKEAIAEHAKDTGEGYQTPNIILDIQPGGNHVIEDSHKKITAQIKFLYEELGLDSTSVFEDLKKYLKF
MEKK2 mut-MEK5 – MEK5 binding signal on mutant MEKK2 PB1, primary screen, biochemical, multiplex bead flow cytometry, Alexa488-MEK5. Alexa488-MEK5 binding to MEKK2 mutant. percent response, % at 10 µM. actives 0.35% (n = 290,000). AID 1530, 2009; in the data active = percent response above about 24%, passing the limit was not always enough
Casp3 counter – CASP3 inhibitor validation, counterassay for project on UBE2N polyubiquitination blockers, biochemical, one dose. shares compounds with UBC13 polyUb. Recombinant caspase-3, Caspase-Glo 3/7 luminescence, 60 min. inhibition, % at 20 µM. actives 4% (n = 1,400). AID 488856, 2010;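 active = mean inhibition across replicates above about 26%, limit read from the data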;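 also: plate controls were DMSO with caspase-3 for no effect and DMSO wells lacking enzyme for full effect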
UBC13 conf – UBC13 polyubiquitination inhibitors, single-point retest, confirmation, biochemical, TR-FRET, single concentration; shares compounds with UBC13 polyUb; actives 68% (n = 1,400); inhibition, % at 10 µM; in the data active = inhibition above about 45%; inconclusive = no clear call, values can overlap the other calls
Numbers without * were called inactive; ? = inconclusive; / = no result given.

SMILES | ATG4B inhibitor | MEKK3 PB1 HTS | MEKK2wt PB1 HTS | UBC13 polyUb | PREPL inh | MEKK2 mut-MEK5 | Casp3 counter | UBC13 conf
O=C(CSc1nnc(NC(=O)c2ccco2)s1)Nc1ccc(F)cc1F | -3 | 102 | 105 | 4 | -3 | 3 | / | /
CCCCn1c(=O)[nH]c(=O)c2c1nc(-c1ccc(C#N)cc1)n2C1CCCC1 | -7 | / | / | 78* | 10 | / | -4 | 68*
N=C(N)SCP(=O)(c1ccccc1)c1ccccc1 | 6 | 91 | 94 | 10 | -4 | -19 | / | /
CC(C)CC(C(=O)NC(C)(C)C)N(Cc1cccs1)C(=O)c1snc(C(N)=O)c1N (stereo not given) | -5 | 108 | 103 | 65* | 14 | -2 | -2 | 67*
CC(C)(C)n1nc2c(c1NC(=O)c1c(F)cccc1F)CS(=O)(=O)C2 | -1 | 93 | 91 | -3 | 11 | -9 | / | /
Cc1ccc(CN2C(=O)CNC2=S)cc1 | 0 | 107 | 111 | -4 | -15 | 5 | / | /
CSc1nccc(Nc2ccccc2)c1C#N | 0 | 105 | 106 | 47* | -13 | -10 | -1 | ?
CCOc1ccc(NC(=O)Cn2c(=O)n(CCCC(=O)NC3CCN(Cc4ccccc4)CC3)c(=O)c3ccccc32)cc1 | -10 | 101 | 115 | 92* | 10 | 5 | -1 | 97*
Cn1nc(Cc2n[nH]c(=S)n2C)c2ccccc2c1=O | 4 | 97 | 99 | 2 | 4 | -1 | / | /
Cc1ccc(C23CC4CC(CC(CN)(C4)C2)C3)cc1 | 7 | 107 | 122 | / | / | 7 | / | /
CCCCn1c(N)c(N(CCC(C)C)C(=O)c2ccc3c(c2)OCO3)c(=O)[nH]c1=O | 4 | / | / | -4 | 1 | / | / | /
CCCCN(CC)CCCNC(=O)c1cc2c(=O)n(C)c3ccccc3c2n1C | -10 | 97 | 103 | 49* | -43 | 0 | -4 | 36
O=C(COc1ccc(Cl)cc1)OCC(=O)N1CCCc2ccccc21 | 7 | 97 | 105 | 63* | -3 | 13 | -3 | -3
CCOC(=O)C1=CN(Cc2ccco2)S(=O)(=O)N(C)C1c1ccc(F)c(Cl)c1 (stereo not given) | 14 | / | / | / | / | / | / | /
C#CCOCCOCCOCCNc1nc(N2CCN(C(=O)CCCCCCCCCCNC(=O)Cn3cc(CCCCCN)nn3)CC2)nc(N2CCN(C(=O)CCCCCCCCCCNC(=O)[C@@H](CCSC)n3cc(CCO)nn3)CC2)n1 | -16 | / | / | 119* | 41 | / | -2 | 125*
CCC(C)N(CCNC(=O)c1ccc2c(c1)NC(=O)c1ccccc1S2)C1CCCCC1 (stereo not given) | 1 | 97 | 128 | 52* | 14 | 13 | -2 | 70*
CC1CCCN(Cc2c(O)ccc3c4c(c(=O)oc23)CCCC4)C1 (stereo not given) | 0 | 87 | 95 | 21 | -1 | -9 | / | /
